For part of these data: Potency and affinity values are given separately. Calls of active or inactive are those of the source. Unless noted, the rule behind the calls is not given here.
Legend:
[1] = antimalarial activity against Dd2 strain (AID 2302;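 active = growth inhibition above 50% at the single 2 µM test dose, taken to imply half-maximal potency below 2 µM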;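 note: 0% = DMSO untreated growth and 100% = chloroquine plus artemisinin killed control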); settings: P. falciparum Dd2 in RBCs, LDH growth readout, 72 h; at 2 µM; hits give high values
[2] = HepG2 cytotoxicity, primary screen, cytotoxicity control for P. falciparum antimalarial project, cell-based, ATP luminescence (AID 2303;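 active = inhibition above 50%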;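 note: 0% = DMSO wells and 100% = digitonin-killed cells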); settings: HepG2 viability, 24-48 h, at 10 µM, hits give high values
[3] = biological target: L-lactate dehydrogenase (Plasmodium falciparum (isolate CDC / Honduras)) (UniProt Q27743); assay: PfLDH activity inhibition – cell lysate, 3D7 strain, counter-screen for P. falciparum growth inhibition project (AID 2304);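 note: 0% = vehicle and 100% = reference inhibitor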; settings: P. falciparum 3D7 crude extract, LDH APAD/NBT absorbance; at 2 µM; hits give high values
Chain of L-lactate dehydrogenase (Plasmodium falciparum (isolate CDC / Honduras)) (Q27743 whole entry, looked up): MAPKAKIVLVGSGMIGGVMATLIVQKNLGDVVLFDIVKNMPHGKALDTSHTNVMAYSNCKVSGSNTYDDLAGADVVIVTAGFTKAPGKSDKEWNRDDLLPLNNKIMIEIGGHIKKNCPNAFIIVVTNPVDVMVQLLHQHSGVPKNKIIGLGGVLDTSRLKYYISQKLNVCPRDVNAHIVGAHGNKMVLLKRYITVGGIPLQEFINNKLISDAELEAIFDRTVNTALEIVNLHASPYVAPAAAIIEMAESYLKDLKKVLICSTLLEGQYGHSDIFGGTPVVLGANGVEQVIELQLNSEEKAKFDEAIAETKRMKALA

[4] = inhibition of 3D7 malaria parasite growth – strain 3D7 (AID 2306);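 note: 0% = DMSO wells and 100% = chloroquine plus artemisinin control wells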; settings: P. falciparum 3D7 erythrocytic growth, LDH absorbance, 72 h; at 2 µM; hits give high values
[5] = biological target: Plasmodium falciparum protein kinase 6 (PK6, PF3D7_1337100) (UniProt Q8IDW1); assay: PfPK6 kinase inhibitors, biochemical, TCAMS library (AID 1159586); settings: recombinant PfPK6, Kinase-Glo ATP depletion luminescence
Chain of Plasmodium falciparum protein kinase 6 (PK6, PF3D7_1337100) (Q8IDW1 1-305): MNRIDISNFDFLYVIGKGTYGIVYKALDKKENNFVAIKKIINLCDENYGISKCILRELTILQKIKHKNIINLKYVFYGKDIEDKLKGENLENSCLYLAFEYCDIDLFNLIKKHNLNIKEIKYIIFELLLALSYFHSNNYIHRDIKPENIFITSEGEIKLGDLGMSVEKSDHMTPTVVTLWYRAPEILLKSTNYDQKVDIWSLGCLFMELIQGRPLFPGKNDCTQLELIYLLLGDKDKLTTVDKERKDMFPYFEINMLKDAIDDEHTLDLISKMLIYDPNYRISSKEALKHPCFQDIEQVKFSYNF

[6] = biological target: Protein kinase 7 (PK7), Plasmodium falciparum 3D7 (PF3D7_0213400) (UniProt Q7YTF7); assay: inhibition of Plasmodium PK7 catalytic activity – biochemical, TCAMS antimalarial set, Kinase-Glo luminescence (AID 1159587); settings: recombinant PfPK7, Kinase-Glo ATP depletion luminescence
Chain of Protein kinase 7 (PK7), Plasmodium falciparum 3D7 (PF3D7_0213400) (Q7YTF7 1-343): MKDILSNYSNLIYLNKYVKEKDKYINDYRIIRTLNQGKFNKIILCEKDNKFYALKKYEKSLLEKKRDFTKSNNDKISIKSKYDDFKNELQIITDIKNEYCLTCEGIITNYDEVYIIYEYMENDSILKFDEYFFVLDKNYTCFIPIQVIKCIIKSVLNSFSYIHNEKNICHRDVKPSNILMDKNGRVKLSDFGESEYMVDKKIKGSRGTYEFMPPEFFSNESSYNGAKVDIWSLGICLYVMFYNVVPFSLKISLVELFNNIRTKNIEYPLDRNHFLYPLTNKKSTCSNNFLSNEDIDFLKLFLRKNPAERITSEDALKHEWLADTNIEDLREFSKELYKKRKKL

[7] = biological target: Calcium-dependent protein kinase 4 (Plasmodium falciparum (isolate 3D7)) (UniProt Q8IBS5); assay: PfCDPK4 kinase inhibitors, biochemical, TCAMS library (AID 1159588; cut-off not given, nearly all actives have IC50 up to about 0.91 µM); settings: recombinant PfCDPK4, Kinase-Glo ATP depletion luminescence
Chain of Calcium-dependent protein kinase 4 (Plasmodium falciparum (isolate 3D7)) (Q8IBS5 whole entry, looked up): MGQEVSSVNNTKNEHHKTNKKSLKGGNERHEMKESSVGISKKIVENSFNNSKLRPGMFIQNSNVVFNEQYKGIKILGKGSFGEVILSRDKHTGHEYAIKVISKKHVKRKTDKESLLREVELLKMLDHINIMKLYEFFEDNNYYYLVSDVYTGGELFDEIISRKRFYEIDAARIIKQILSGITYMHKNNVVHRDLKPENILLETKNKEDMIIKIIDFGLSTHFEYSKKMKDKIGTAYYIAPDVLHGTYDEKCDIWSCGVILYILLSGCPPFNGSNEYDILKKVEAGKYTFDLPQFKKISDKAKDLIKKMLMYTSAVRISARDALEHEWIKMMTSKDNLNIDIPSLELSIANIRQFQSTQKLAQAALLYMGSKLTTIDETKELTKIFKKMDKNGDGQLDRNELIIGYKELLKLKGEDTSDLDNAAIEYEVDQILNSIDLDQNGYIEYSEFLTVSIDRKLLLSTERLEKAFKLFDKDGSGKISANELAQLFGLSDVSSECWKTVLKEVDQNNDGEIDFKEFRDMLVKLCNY

Cc1cc(F)ccc1-c1nc(Nc2ccncc2)c2ccn(C)c2n1
inactive: growth inhibition [1] 8% | inhibition [2] 9% | inhibition [3] 5% | outcome [5] | outcome [6] | outcome [7]
active: growth inhibition [4] 89%

N#Cc1ccc(-c2cnc3ccc(NCCc4cccnc4)nn23)cc1
inactive: inhibition [2] 27% | inhibition [3] 6% | outcome [5] | outcome [6] | outcome [7]
active: growth inhibition [1] 81% | growth inhibition [4] 99%

Oc1cc(Nc2ccnc3cc(I)ccc23)c(F)cc1Cl
inactive: inhibition [2] -3% | inhibition [3] -3% | outcome [5] | outcome [6] | outcome [7]
active: growth inhibition [1] 77% | growth inhibition [4] 92%

Cc1ccc(Nc2nc3cc(N(C)c4ccnc(Nc5cccc(CCS(C)(=O)=O)c5)n4)ccc3n2C)cc1
active: growth inhibition [1] 73% | inhibition [2] 78% | growth inhibition [4] 99%
inactive: inhibition [3] 4% | outcome [5] | outcome [6] | outcome [7]

CN1CCN(Cc2ccc(-c3ccc4c(Nc5cc(O)c(Cl)cc5F)ccnc4c3)o2)CC1
active: growth inhibition [1] 99% | growth inhibition [4] 100%
inactive: inhibition [2] 2% | inhibition [3] -4% | outcome [5] | outcome [6] | outcome [7]

Cc1nnc(-c2cccc(Nc3ccnc4cc(-c5nccs5)ccc34)c2)o1
inactive: inhibition [2] 38% | inhibition [3] -2% | outcome [5] | outcome [6] | outcome [7]
active: growth inhibition [1] 89% | growth inhibition [4] 95%

COc1cc(-c2nc(C(C)(C)CN)[nH]c2-c2ccncc2)ccc1Br
inactive: inhibition [2] 17% | inhibition [3] 1% | outcome [5] | outcome [6] | outcome [7]
active: growth inhibition [1] 95% | growth inhibition [4] 97%

CN(C)CCOc1ccc(-c2cc(-c3ccc(Cl)c(O)c3)c(-c3ccnc(N)n3)o2)cc1
inactive: inhibition [2] 43% | inhibition [3] 2% | outcome [5] | outcome [6] | outcome [7]
active: growth inhibition [1] 95% | growth inhibition [4] 100%

CN1CCN(CCCNCc2cccc(Nc3nccc(Nc4ccc(Oc5ccccc5)cc4)n3)c2)CC1
active: growth inhibition [1] 80% | inhibition [2] 97% | growth inhibition [4] 100%
inactive: inhibition [3] -2% | outcome [5] | outcome [6] | outcome [7]

O=C(NCCCN1CCCCC1)c1ccc(Nc2nccc(Nc3ccc(Oc4ccccc4)cc3)n2)cc1
inactive: inhibition [2] 30% | inhibition [3] -3% | outcome [5] | outcome [6] | outcome [7]
active: growth inhibition [1] 61% | growth inhibition [4] 100%

Cn1c(Nc2cc(C(C)(C)C)on2)nc2cc(Nc3ccnc(Nc4cccc(CS(C)(=O)=O)c4)n3)ccc21
inactive: inhibition [3] -4% | outcome [5] | outcome [6] | outcome [7]
active: growth inhibition [1] 94% | inhibition [2] 63% | growth inhibition [4] 99%

CC(C)(C)CNCC(C)(C)c1nc(-c2ccc(Cl)c(O)c2)c(-c2ccncc2)[nH]1
active: growth inhibition [1] 98% | growth inhibition [4] 101%
inactive: inhibition [2] 42% | inhibition [3] 5% | outcome [5] | outcome [6] | outcome [7]

CC(C)(CNC(=O)C1CCN(CCOc2ccc(Cl)cc2)CC1)c1nc(-c2ccc(Cl)c(O)c2)c(-c2ccncc2)[nH]1
active: growth inhibition [4] 102%
inactive: growth inhibition [1] 5% | inhibition [2] 40% | inhibition [3] 7% | outcome [5] | outcome [6] | outcome [7]

CS(=O)(=O)Nc1cccc(-c2cnc3[nH]cc(-c4ccc(CN)cc4)c3c2)c1
inactive: inhibition [2] 27% | inhibition [3] 2% | outcome [5] | outcome [6] | outcome [7]
active: growth inhibition [1] 95% | growth inhibition [4] 98%

COc1ccc(-c2cnc3[nH]cc(-c4ccncc4)c3c2)cc1OC
inactive: inhibition [3] -2% | outcome [5] | outcome [6] | outcome [7]
active: growth inhibition [1] 97% | inhibition [2] 52% | growth inhibition [4] 98%

COc1ccc(-c2cnn3ccc(Nc4cc(OC)c(OC)c(OC)c4)nc23)cc1OC
active: growth inhibition [1] 100% | inhibition [2] 57% | growth inhibition [4] 98%
inactive: inhibition [3] -4% | outcome [5] | outcome [6] | outcome [7]

CC(=O)Nc1cccc(Nc2nccc(Nc3ccc(Oc4ccccc4)cc3)n2)c1
inactive: inhibition [2] 15% | inhibition [3] -6% | outcome [5] | outcome [6] | outcome [7]
active: growth inhibition [1] 99% | growth inhibition [4] 101%

CC(C)(CNCCOc1ccc(Cl)cc1)c1nc(-c2ccc(Cl)c(O)c2)c(-c2ccnc(N)n2)[nH]1
active: growth inhibition [4] 97%
inactive: growth inhibition [1] 19% | inhibition [2] 45% | inhibition [3] -6% | outcome [5] | outcome [6] | outcome [7]

CC(C)(CNC(=O)[C@H]1CCCN1)c1nc(-c2ccc(Cl)c(O)c2)c(-c2ccncc2)[nH]1
inactive: inhibition [2] -11% | inhibition [3] -1% | outcome [5] | outcome [6] | outcome [7]
active: growth inhibition [1] 95% | growth inhibition [4] 86%

CC(C)(CNCc1ccc(Cl)cc1)c1nc(-c2ccc(Cl)c(O)c2)c(-c2ccncc2)[nH]1
inactive: inhibition [3] 5% | outcome [5] | outcome [6] | outcome [7]
active: growth inhibition [1] 98% | inhibition [2] 86% | growth inhibition [4] 101%

COc1cccc(Nc2nccc(-c3c(-c4cccc(NC(=O)c5c(F)cccc5F)c4)nn4ccccc34)n2)c1
inactive: inhibition [2] 35% | inhibition [3] -2% | outcome [5] | outcome [6] | outcome [7]
active: growth inhibition [1] 98% | growth inhibition [4] 98%

CC(C)(CNC(=O)C1CCN(Cc2ccoc2)CC1)c1nc(-c2ccc(Cl)c(O)c2)c(-c2ccncc2)[nH]1
active: growth inhibition [1] 66% | growth inhibition [4] 93%
inactive: inhibition [2] -12% | inhibition [3] -2% | outcome [5] | outcome [6] | outcome [7]

CC(C)(CNC(=O)C1CCN(CCOCc2ccccc2)CC1)c1nc(-c2ccc(Cl)c(O)c2)c(-c2ccncc2)[nH]1
active: growth inhibition [4] 101%
inactive: growth inhibition [1] 18% | inhibition [2] 11% | inhibition [3] -14% | outcome [5] | outcome [6] | outcome [7]

COc1ccc(-c2cnc3ccc(NC4CCC(O)CC4)nn23)cn1 (stereo not drawn)
inactive: inhibition [3] 4% | outcome [5] | outcome [6] | outcome [7]
active: growth inhibition [1] 73% | inhibition [2] 54% | growth inhibition [4] 98%

COc1ccc(-c2cnc3ccc(NCCCO)nn23)cc1OC
inactive: inhibition [2] 9% | inhibition [3] -1% | outcome [5] | outcome [6] | outcome [7]
active: growth inhibition [1] 90% | growth inhibition [4] 98%

COCCNCc1cccc(-c2ccc3c(Nc4cc(O)c(Cl)cc4F)ccnc3c2)c1
active: growth inhibition [1] 79% | growth inhibition [4] 101%
inactive: inhibition [2] -3% | inhibition [3] 7% | outcome [5] | outcome [6] | outcome [7]

CS(=O)(=O)CCNCc1cccc(-c2ccc3c(Nc4cc(O)c(Cl)cc4F)ccnc3c2)c1
active: growth inhibition [1] 100% | growth inhibition [4] 101%
inactive: inhibition [2] 9% | inhibition [3] -7% | outcome [5] | outcome [6] | outcome [7]

CN1CCN(c2ccc(Nc3ncc(Cl)c(Nc4cccnc4C(N)=O)n3)cc2)CC1
inactive: inhibition [3] -1% | outcome [5] | outcome [6] | outcome [7]
active: growth inhibition [1] 97% | inhibition [2] 99% | growth inhibition [4] 95%

CCOC(=O)c1cccc(NC(=O)Nc2cccc(-c3ncc(OCCCN)c4c3nc(-c3nonc3N)n4CC)c2)c1
active: growth inhibition [1] 98% | growth inhibition [4] 100%
inactive: inhibition [2] 16% | inhibition [3] 2% | outcome [5] | outcome [6] | outcome [7]

COCCNCc1ncsc1-c1ccc2c(Nc3cc(O)c(Cl)cc3F)ccnc2c1
active: growth inhibition [1] 92% | growth inhibition [4] 101%
inactive: inhibition [2] 0% | inhibition [3] -5% | outcome [5] | outcome [6] | outcome [7]

Cc1ccc(O)cc1Nc1ccnc2cc(-c3cccc(CNCCS(C)(=O)=O)c3)ccc12
active: growth inhibition [1] 100% | growth inhibition [4] 99%
inactive: inhibition [2] 9% | inhibition [3] 2% | outcome [5] | outcome [6] | outcome [7]

c1ccc(Oc2ccc(Nc3ccnc(Nc4ccc(OCCN5CCCCC5)cc4)n3)cc2)cc1
active: growth inhibition [1] 66% | growth inhibition [4] 97%
inactive: inhibition [2] 23% | inhibition [3] -2% | outcome [5] | outcome [6] | outcome [7]

CC(C)(CNCc1ccccc1)c1nc(-c2ccc(Cl)c(O)c2)c(-c2ccncc2)[nH]1
inactive: inhibition [3] -2% | outcome [5] | outcome [6] | outcome [7]
active: growth inhibition [1] 99% | inhibition [2] 77% | growth inhibition [4] 101%

CN(C)CCOc1ccc(-c2cc(-c3ccnc(N)n3)c(-c3ccc(Cl)c(O)c3)o2)cc1
inactive: inhibition [2] 14% | inhibition [3] 5% | outcome [5] | outcome [6] | outcome [7]
active: growth inhibition [1] 91% | growth inhibition [4] 101%

CC(C)(CN)c1nc(-c2ccc(Br)c(O)c2)c(-c2ccncc2)[nH]1
inactive: inhibition [2] 31% | inhibition [3] 0% | outcome [5] | outcome [6] | outcome [7]
active: growth inhibition [1] 97% | growth inhibition [4] 96%

CCn1c(-c2nonc2N)nc2c(-c3ccc(CO)o3)ncc(OCCCN)c21
active: growth inhibition [1] 97% | growth inhibition [4] 93%
inactive: inhibition [2] -12% | inhibition [3] -3% | outcome [5] | outcome [6] | outcome [7]

CN(C)CCNCc1nc(-c2ccc3c(Nc4ccc(Oc5ccccc5)cc4)ccnc3c2)cs1
inactive: inhibition [2] 8% | inhibition [3] 6% | outcome [5] | outcome [6] | outcome [7]
active: growth inhibition [1] 100% | growth inhibition [4] 101%

NCCCOc1cnc(-c2ccccc2)c2nc(-c3nonc3N)n(CCc3ccccc3)c12
active: growth inhibition [1] 86% | inhibition [2] 56% | growth inhibition [4] 93%
inactive: inhibition [3] -4% | outcome [5] | outcome [6] | outcome [7]

CS(=O)(=O)Cc1ccc(Nc2nccc(-c3c(-c4cccc(NC(=O)c5c(F)cccc5F)c4)nn4ncccc34)n2)cc1
inactive: inhibition [3] 1% | outcome [5] | outcome [6] | outcome [7]
active: growth inhibition [1] 93% | inhibition [2] 86% | growth inhibition [4] 97%

Reference: PubChem BioAssay
